# Shown is part of a subset that was picked to be rich in the strongest signals.
# Assays:
# Assay in all cases: glycan array binding signal (z-score within array); higher = stronger binding
# Settings in all cases: glycan notation: IUPAC condensed, linker removed
# [1] = target: Fuc(a1-2)Gal(b1-3)GalNAc(a1-3)[Fuc(a1-2)]Gal(b1-4)GlcNAc
# Procedure, shortened: (§1)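 The binding signal is a Z-score computed within each array. Data were drawn from 3228 arrays in the Consortium for Functional Glycomics database, restricted to those with a known protein sequence. Scores were averaged over arrays of the same protein sequence at different concentrations or buffers, and over linkers, and negative values can be taken as non-binding.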
# [2] = target: Fuc(a1-2)Gal(b1-3)GlcNAc(b1-2)Man(a1-3)[Fuc(a1-2)Gal(b1-3)GlcNAc(b1-2)Man(a1-6)]Man(b1-4)GlcNAc(b1-4)GlcNAc
# Procedure, shortened: as §1
# [3] = target: Fuc(a1-2)Gal(b1-3)GlcNAc6S
# Procedure, shortened: as §1
# [4] = target: Fuc(a1-2)Gal(b1-3)[Fuc(a1-4)]GlcNAc
# Procedure, shortened: as §1
# [5] = target: Fuc(a1-2)Gal(b1-3)[Fuc(a1-4)]GlcNAc(b1-3)[Gal(b1-4)GlcNAc(b1-6)]Gal(b1-4)Glc
# Procedure, shortened: as §1
# [6] = target: Fuc(a1-2)[Gal(a1-4)]Gal(b1-4)GlcNAc
# Procedure, shortened: as §1
# [7] = target: Fuc(a1-2)[GalNAc(a1-3)]Gal(b1-3)GalNAc(a1-3)[Fuc(a1-2)]Gal(b1-4)GlcNAc
# Procedure, shortened: as §1
# [8] = target: Fuc(a1-3)[Gal(b1-4)]GlcNAc(b1-2)Man
# Procedure, shortened: as §1
# [9] = target: Fuc(a1-3)[Gal(b1-4)]GlcNAc(b1-6)GalNAc
# Procedure, shortened: as §1
# [10] = target: Gal(a1-4)Gal(b1-4)GlcNAc(b1-2)Man(a1-3)[Gal(a1-4)Gal(b1-4)GlcNAc(b1-2)Man(a1-6)]Man(b1-4)GlcNAc(b1-4)GlcNAc
# Procedure, shortened: as §1
# [11] = target: Gal(a1-4)Gal(b1-4)GlcNAc(b1-3)Gal(b1-4)Glc
# Procedure, shortened: as §1
# Gal(b1-3)Gal = target: Gal(b1-3)Gal
# Procedure, shortened: as §1
# Gal(b1-3)Gal(b1-4)GlcNAc = target: Gal(b1-3)Gal(b1-4)GlcNAc
# Procedure, shortened: as §1
# Gal(b1-3)GalNAc(b1-3)Gal = target: Gal(b1-3)GalNAc(b1-3)Gal
# Procedure, shortened: as §1
# Gal(b1-3)GlcNAc = target: Gal(b1-3)GlcNAc
# Procedure, shortened: as §1
# [12] = target: Gal(b1-3)[Neu5Ac(a2-6)]GlcNAc(b1-4)Gal(b1-4)Glc
# Procedure, shortened: as §1
# [13] = target: Gal(b1-4)GlcNAc(b1-2)[Gal(b1-4)GlcNAc(b1-4)]Man(a1-3)[Gal(b1-4)GlcNAc(b1-2)Man(a1-6)]Man(b1-4)GlcNAc(b1-4)GlcNAc
# Procedure, shortened: as §1
# [14] = target: Gal(b1-4)GlcNAc(b1-3)Gal(b1-4)GlcNAc(b1-2)Man(a1-3)[Gal(b1-4)GlcNAc(b1-3)Gal(b1-4)GlcNAc(b1-2)Man(a1-6)]Man(b1-4)GlcNAc(b1-4)[Fuc(a1-6)]GlcNAc
# Procedure, shortened: as §1
# [15] = target: Gal(b1-4)GlcNAc(b1-3)Gal(b1-4)GlcNAc(b1-3)Gal(b1-4)GlcNAc(b1-2)[Gal(b1-4)GlcNAc(b1-3)Gal(b1-4)GlcNAc(b1-3)Gal(b1-4)GlcNAc(b1-6)]Man(a1-6)[Gal(b1-4)GlcNAc(b1-3)Gal(b1-4)GlcNAc(b1-3)Gal(b1-4)GlcNAc(b1-2)Man(a1-3)]Man(b1-4)GlcNAc(b1-4)[Fuc(a1-6)]GlcNAc
# Procedure, shortened: as §1
# [16] = target: Gal(b1-4)GlcNAc(b1-3)Gal(b1-4)GlcNAc(b1-3)Gal(b1-4)GlcNAc(b1-3)Gal(b1-4)GlcNAc(b1-3)Gal(b1-4)GlcNAc(b1-2)[Gal(b1-4)GlcNAc(b1-3)Gal(b1-4)GlcNAc(b1-3)Gal(b1-4)GlcNAc(b1-3)Gal(b1-4)GlcNAc(b1-3)Gal(b1-4)GlcNAc(b1-6)]Man(a1-6)[Gal(b1-4)GlcNAc(b1-3)Gal(b1-4)GlcNAc(b1-3)Gal(b1-4)GlcNAc(b1-3)Gal(b1-4)GlcNAc(b1-3)Gal(b1-4)GlcNAc(b1-2)Man(a1-3)]Man(b1-4)GlcNAc(b1-4)[Fuc(a1-6)]GlcNAc
# Procedure, shortened: as §1
# [17] = target: Gal(b1-4)GlcNAc(b1-3)Gal(b1-4)GlcNAc(b1-3)[Gal(b1-4)GlcNAc(b1-3)Gal(b1-4)GlcNAc(b1-6)]GalNAc
# Procedure, shortened: as §1
# Gal3S(b1-3)GlcNAc = target: Gal3S(b1-3)GlcNAc
# Procedure, shortened: as §1
# [18] = target: Gal3S(b1-4)[Fuc(a1-3)]GlcNAc6S
# Procedure, shortened: as §1
# Gal3S6S(b1-4)GlcNAc6S = target: Gal3S6S(b1-4)GlcNAc6S
# Procedure, shortened: as §1
# Gal4S6S(b1-4)GlcNAc = target: Gal4S6S(b1-4)GlcNAc
# Procedure, shortened: as §1
# GalNAc(b1-3)GalNAc = target: GalNAc(b1-3)GalNAc
# Procedure, shortened: as §1
# GalNAc(b1-6)GalNAc = target: GalNAc(b1-6)GalNAc
# Procedure, shortened: as §1
# [19] = target: GalNAc3S(b1-4)[Fuc(a1-3)]GlcNAc
# Procedure, shortened: as §1
# Glc(b1-6)Glc = target: Glc(b1-6)Glc
# Procedure, shortened: as §1
# [20] = target: GlcNAc(a1-4)Gal(b1-4)GlcNAc(b1-3)Gal(b1-4)[Fuc(a1-3)]GlcNAc(b1-3)Gal(b1-4)[Fuc(a1-3)]GlcNAc
# Procedure, shortened: as §1
# [21] = target: GlcNAc(b1-2)Gal(b1-3)GalNAc
# Procedure, shortened: as §1
# GlcNAc(b1-3)Fuc = target: GlcNAc(b1-3)Fuc
# Procedure, shortened: as §1
# [22] = target: GlcNAc(b1-3)Gal(b1-4)GlcNAc(b1-2)Man(a1-3)[GlcNAc(b1-3)Gal(b1-4)GlcNAc(b1-2)Man(a1-6)]Man(b1-4)GlcNAc(b1-4)[Fuc(a1-6)]GlcNAc
# Procedure, shortened: as §1
# [23] = target: GlcNAc(b1-3)[GlcNAc(b1-6)]Gal(b1-4)GlcNAc
# Procedure, shortened: as §1
# [24] = target: GlcNAc(b1-4)GlcNAc(b1-4)GlcNAc(b1-4)GlcNAc(b1-4)GlcNAc
# Procedure, shortened: as §1
# [25] = target: Man(a1-2)Man(a1-3)[Man(a1-6)]Man(a1-6)[Man(a1-2)Man(a1-3)]Man(b1-4)GlcNAc(b1-4)GlcNAc
# Procedure, shortened: as §1
# [26] = target: Man(a1-3)[Man(a1-6)]Man(a1-6)[Man(a1-3)]Man(b1-4)GlcNAc(b1-4)GlcNAc
# Procedure, shortened: as §1
# [27] = target: Neu5Ac(a2-3)Gal(b1-3)GalNAc(b1-4)[Neu5Ac(a2-3)]Gal(b1-4)Glc
# Procedure, shortened: as §1
# [28] = target: Neu5Ac(a2-3)Gal(b1-3)GlcNAc(b1-2)Man
# Procedure, shortened: as §1
# [29] = target: Neu5Ac(a2-3)Gal(b1-3)GlcNAc(b1-3)Gal(b1-4)GlcNAc
# Procedure, shortened: as §1
# [30] = target: Neu5Ac(a2-3)Gal(b1-3)[GlcNAc(b1-6)]GalNAc
# Procedure, shortened: as §1
# [31] = target: Neu5Ac(a2-3)Gal(b1-3)]Neu5Ac(a2-3)Gal(b1-4)]GlcNAc
# Procedure, shortened: as §1
# [32] = target: Neu5Ac(a2-3)Gal(b1-4)GlcNAc(b1-2)Man(a1-3)[Neu5Ac(a2-3)Gal(b1-4)GlcNAc(b1-2)Man(a1-6)]Man(b1-4)GlcNAc(b1-4)[Fuc(a1-6)]GlcNAc
# Procedure, shortened: as §1
# [33] = target: Neu5Ac(a2-3)Gal(b1-4)GlcNAc(b1-3)Gal(b1-4)GlcNAc
# Procedure, shortened: as §1
# [34] = target: Neu5Ac(a2-3)Gal(b1-4)GlcNAc6S
# Procedure, shortened: as §1
# [35] = target: Neu5Ac(a2-3)Gal(b1-4)[Fuc(a1-3)]GlcNAc(b1-2)Man
# Procedure, shortened: as §1
# [36] = target: Neu5Ac(a2-6)Gal(b1-4)GlcNAc(b1-2)Man(a1-6)[Man(a1-3)]Man(b1-4)GlcNAc(b1-4)GlcNAc
# Procedure, shortened: as §1
# [37] = target: Neu5Ac(a2-6)Gal(b1-4)GlcNAc(b1-3)Gal(b1-4)GlcNAc(b1-3)Gal(b1-4)GlcNAc(b1-2)Man(a1-3)[Neu5Ac(a2-6)Gal(b1-4)GlcNAc(b1-3)Gal(b1-4)GlcNAc(b1-3)Gal(b1-4)GlcNAc(b1-2)Man(a1-6)]GalNAc
# Procedure, shortened: as §1
# [38] = target: Neu5Ac(a2-6)Gal(b1-4)GlcNAc(b1-3)Gal(b1-4)GlcNAc(b1-3)GalNAc
# Procedure, shortened: as §1
# [39] = target: Neu5Ac(a2-6)Gal(b1-4)GlcNAc(b1-3)Gal(b1-4)GlcNAc(b1-3)[Neu5Ac(a2-6)Gal(b1-4)GlcNAc(b1-3)Gal(b1-4)GlcNAc(b1-6)]GalNAc
# Procedure, shortened: as §1
# [40] = target: Neu5Ac(a2-6)Gal(b1-4)GlcNAc(b1-6)[Gal(b1-3)GlcNAc(b1-3)]Gal(b1-4)Glc
# Procedure, shortened: as §1
# [41] = target: Neu5Ac(a2-6)GalNAc(b1-4)GlcNAc6S
# Procedure, shortened: as §1
# [42] = target: Neu5Ac(a2-8)Neu5Gc(a2-3)Gal(b1-4)GlcNAc
# Procedure, shortened: as §1
# [43] = target: Neu5Gc(a2-3)Gal(b1-4)GlcNAc(b1-3)Gal(b1-4)GlcNAc(b1-2)Man(a1-3)[Neu5Gc(a2-3)Gal(b1-4)GlcNAc(b1-3)Gal(b1-4)GlcNAc(b1-2)Man(a1-6)]Man(b1-4)GlcNAc(b1-4)GlcNAc
# Procedure, shortened: as §1
binder,measurement,setting,value
SJCP1531 (Schistosoma japonicum) (protein) MFKVRIINLVNISTVLLLINLLQTKSQVNVEQLVTVLEVNIKAQLKNKTTEVLVEWNPLYQDNSMPEYRKLLDETCKLFLPFVNEKVPPSTYGGECTNANFSEAPQDGSYSRVNAELRLIYKYSDNPQIQTDRLQDDLNDREEFITSESSFVAYNPKFTVKIEKLFIPISESQTTPPPTTAKNDASKKDDDDNGGEDSKAPIDTFAMTASGNKGKKDDDDNGGEDSKAPIDTFAMTASGSKDERSTWTIIGIITLVVLIFVVIGGGITVFVKRC,glycan array binding signal (z-score),[1],-0.571
same,glycan array binding signal (z-score),[2],-0.207
same,glycan array binding signal (z-score),[3],-0.955
same,glycan array binding signal (z-score),[4],0.144
same,glycan array binding signal (z-score),[5],0.498
same,glycan array binding signal (z-score),[6],0.12
same,glycan array binding signal (z-score),[7],-0.433
same,glycan array binding signal (z-score),[8],0.026
same,glycan array binding signal (z-score),[9],1.34
same,glycan array binding signal (z-score),[10],2.24
same,glycan array binding signal (z-score),[11],1.03
same,glycan array binding signal (z-score),Gal(b1-3)Gal,3.29
same,glycan array binding signal (z-score),Gal(b1-3)Gal(b1-4)GlcNAc,0.064
same,glycan array binding signal (z-score),Gal(b1-3)GalNAc(b1-3)Gal,-0.062
same,glycan array binding signal (z-score),Gal(b1-3)GlcNAc,0.101
same,glycan array binding signal (z-score),[12],-1.38
same,glycan array binding signal (z-score),[13],0.725
same,glycan array binding signal (z-score),[14],2.21
same,glycan array binding signal (z-score),[15],2.79
same,glycan array binding signal (z-score),[16],2.63
same,glycan array binding signal (z-score),[17],2.8
same,glycan array binding signal (z-score),Gal3S(b1-3)GlcNAc,0.215
same,glycan array binding signal (z-score),[18],1.28
same,glycan array binding signal (z-score),Gal3S6S(b1-4)GlcNAc6S,3.17
same,glycan array binding signal (z-score),Gal4S6S(b1-4)GlcNAc,-0.722
same,glycan array binding signal (z-score),GalNAc(b1-3)GalNAc,0.218
same,glycan array binding signal (z-score),GalNAc(b1-6)GalNAc,2.81
same,glycan array binding signal (z-score),[19],-1.15
same,glycan array binding signal (z-score),Glc(b1-6)Glc,-0.797
same,glycan array binding signal (z-score),[20],2.8
same,glycan array binding signal (z-score),[21],-1.08
same,glycan array binding signal (z-score),GlcNAc(b1-3)Fuc,-0.112
same,glycan array binding signal (z-score),[22],-0.143
same,glycan array binding signal (z-score),[23],0.523
same,glycan array binding signal (z-score),[24],-0.099
same,glycan array binding signal (z-score),[25],-1.4
same,glycan array binding signal (z-score),[26],-0.243
same,glycan array binding signal (z-score),[27],-1.32
same,glycan array binding signal (z-score),[28],-0.604
same,glycan array binding signal (z-score),[29],-0.438
same,glycan array binding signal (z-score),[30],0.205
same,glycan array binding signal (z-score),[31],-0.188
same,glycan array binding signal (z-score),[32],-1.15
same,glycan array binding signal (z-score),[33],2.53
same,glycan array binding signal (z-score),[34],0.004
same,glycan array binding signal (z-score),[35],-0.84
same,glycan array binding signal (z-score),[36],-1.2
same,glycan array binding signal (z-score),[37],3.3
same,glycan array binding signal (z-score),[38],2.87
same,glycan array binding signal (z-score),[39],3
same,glycan array binding signal (z-score),[40],0.485
same,glycan array binding signal (z-score),[41],0.413
same,glycan array binding signal (z-score),[42],-1.65
same,glycan array binding signal (z-score),[43],0.86

# Source: the supplement of paper PMC8728848
